Calls of active or inactive are those of the source. The calls were made as follows: active = hit-call score of the fitted dose curve at least 0.9, where 1 is the maximum; inactive = score below 0.9.
The compounds below were run against Myc proto-oncogene protein (Homo sapiens) (UniProt P01106) (assay: ATG_Myc_CIS: Attagene CIS-FACTORIAL HepG2 Assay for human Myelocytomatosis (Myc) Proto-Oncogene Transcription Factor (AID 2282990)). Details: HepG2, Attagene cis-reporter transcription factor activity; actives raise or lower the signal.
Chain of Myc proto-oncogene protein (Homo sapiens) (P01106 whole entry, looked up): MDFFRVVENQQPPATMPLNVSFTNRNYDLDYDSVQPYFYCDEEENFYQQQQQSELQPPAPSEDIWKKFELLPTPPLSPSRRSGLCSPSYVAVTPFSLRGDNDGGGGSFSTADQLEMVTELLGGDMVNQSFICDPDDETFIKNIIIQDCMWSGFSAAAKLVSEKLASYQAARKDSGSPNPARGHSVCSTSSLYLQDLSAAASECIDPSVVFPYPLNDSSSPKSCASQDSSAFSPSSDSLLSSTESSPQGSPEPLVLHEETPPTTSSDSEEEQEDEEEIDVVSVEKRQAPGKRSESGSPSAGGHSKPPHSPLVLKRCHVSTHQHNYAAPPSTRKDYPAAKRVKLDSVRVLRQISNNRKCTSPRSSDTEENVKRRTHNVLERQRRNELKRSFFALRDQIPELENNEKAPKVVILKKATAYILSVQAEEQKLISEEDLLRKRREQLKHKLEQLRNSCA
Experimental: ATG_CIS is a cell-based, multiplexed-readout assay that uses HepG2, a human liver cell line, with measurements taken at 24 hours after chemical dosing in a 24-well plate.ATG_Myc_CIS is one of 52 assay component(s) measured or calculated from the ATG_CIS assay. It is designed to make measurements of mRNA induction, a form of inducible reporter, as detected with fluorescence intensity signals by Reverse transcription polymerase chain reaction (RT-PCR) and Capillary electrophoresis technology.Data from the assay component ATG_Myc_CIS was analyzed into 1 assay endpoint. This assay endpoint, ATG_Myc_CIS, was analyzed with bidirectional fitting relative to DMSO as the negative control and baseline of activity. Using a type of inducible reporter, measures of mRNA for gain or loss-of-signal activity can be used to understand the reporter gene at the transcription factor-level as they relate to the gene MYC. Furthermore, this assay endpoint can be referred to as a primary readout, because this assay has produced multiple assay endpoints where this one serves a reporter gene function. To generalize the intended target to other relatable targets, this assay endpoint is annotated to the dna binding intended target family, where the subfamily is basic helix-loop-helix leucine zipper.
Human liver HepG2 cells are transiently transfected with multiple reporter transcription units (MRTUs) in 6-well plates using FuGene 6 reagent (Roche; 3 ml FuGene/1 mg DNA). The MRTU constructs are regulated by a cis-regulating element (promoter). […] A major difference between the CIS and TRANS system is that in CIS activities of endogenous TFs are measured, whereas the TRANS assay evaluates changes in activities of exogenous, chimeric NR-Gal4 proteins. […] At the end of 24 hour incubation, total RNA was isolated using TriZol reagent (Invitrogen). The isolated RNA is then reverse-transcribed using oligo(dT) primer and Mo-MLV reverse transcriptase (Invitrogen) with DNAse I (Ambion) treatment for 30 min. The one-tenth of the produced cDNA was amplified by PCR using Taq DNA polymerase (Invitrogen) and two reporter sequence-specific primers. The PCR products were fluorescently labeled by primer extension with 6-arboxyfluorescein (6-FAM) 5'-labeled reporter sequence-specific primer (2 min at 95 C, 20 s at 68 C and 10 min at 72 C) and these products were digested with 5U of HpaI (New England Biolabs) for 2h at 37 C. The fragments were purified using Qiaquick PCR columns (Qiagen), analyzed on an ABI 3130xL genetic analyzer (Applied Biosystems) with peak positions identified by using a set of X-rhodamine (ROX)-labeled MapMarker1000 molecular weight standards (BioVentures). The raw capillary electrophoresis data was processed using Attagraph software (Attagene).

outcome, inactive:
C=COCCCC, CCCCCCCC/C=C\CCCCCCCC(=O)OCCO, COc1ccc2nc(N)sc2c1, COc1ccc(-c2coc3cc(O)ccc3c2=O)cc1, CC1=CC[C@H](C(C)C)C=C1, CCCCCc1ccc(Cl)cc1, C=CCOCC(O)CCl (stereo not given), Cc1cc(C)c(C(=O)O)c(C)c1, Nc1ccc(Oc2ccc(N)c(N)c2)cc1, Cn1c([N+](=O)[O-])cnc1COC(N)=O, O=C(O)c1cc2ccccc2nc1C(=O)O, SCCc1cnccn1, CCOC(F)(F)C(F)(F)C(F)(F)C(F)(F)F, CCc1nccnc1C, [Cl][Nd]([Cl])[Cl], NNC(=O)c1cccc(C(=O)NN)c1, CC(C)COC(=O)C=Cc1ccccc1, CC(C)=CCC/C(C)=C\C#N, Nc1ccc2cc3ccccc3cc2c1, O=[N+]([O-])C1(Br)COCOC1, CC1OC1C1CCC2(C)OC2C1 (stereo not given), CCCCCCOc1cc(C)c(O)c(C)c1C, C=CC=CC=CCCCCC, C1=Cc2ccccc2C1, CCOCC(=O)O, CNC(=S)N(C)C, O=CN1CCCCC1, N#[N+]c1ccc2c(S(=O)(=O)[O-])cccc2c1O, C=C(C)[C@H]1CC=C(C)CC1, O=c1cc[nH]c(=S)[nH]1, CCC(C)OC(=O)c1ccc(O)cc1 (stereo not given), COCC(C)N (stereo not given), CCCCCCCCCCCCCCCC(=O)OCC, CC(=O)Oc1ccc(C)cc1, COc1ccc([C@@H]2CC(=O)c3c(O)cc(O[C@@H]4O[C@H](CO[C@@H]5O[C@@H](C)[C@H](O)[C@@H](O)[C@H]5O)[C@@H](O)[C@H](O)[C@H]4O)cc3O2)cc1OC, O=C1CCC(=O)N1Cl, CC(C)(Oc1ccc(C2CC2(Cl)Cl)cc1)C(=O)O (stereo not given), CC(C)(c1cc(Br)c(OCCO)c(Br)c1)c1cc(Br)c(OCCO)c(Br)c1, NC(=O)c1ccccc1O, C=CC(=O)NC(C)(C)CS(=O)(=O)O
